Source: the supplement of paper PMC11001985

Compound: C#CCNC(=O)CCSSCCC(=O)NCCc1ccc(C=O)c(C=O)c1
Experiment: lysine labeling ratio R10:1 (500 µM / 50 µM probe), SILAC-ABPP in living cells; higher = lower intrinsic lysine reactivity toward the probe, active = 2 or less
Conditions: HeLa; probe concentrations 500 vs 50 µM
Method: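 Living HeLa cells (SILAC light/heavy) in PBS at room temperature were labeled with 50 µM versus 500 µM of the lysine-reactive, reductant-cleavable probe OPA-S-S-alkyne (SILAC labeling time not stated). Probe-modified peptides were CuAAC-biotinylated, captured on neutravidin and eluted with DTT/IAA, then quantified by LC-MS/MS. R = median peptide ratio per lysine (500/50 µM), combined over 3 forward and 3 reverse SILAC replicates. Ratios are capped at 20; R < 2 = hyper-reactive.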

Chain of UniProt Q15149 (Q15149 whole entry): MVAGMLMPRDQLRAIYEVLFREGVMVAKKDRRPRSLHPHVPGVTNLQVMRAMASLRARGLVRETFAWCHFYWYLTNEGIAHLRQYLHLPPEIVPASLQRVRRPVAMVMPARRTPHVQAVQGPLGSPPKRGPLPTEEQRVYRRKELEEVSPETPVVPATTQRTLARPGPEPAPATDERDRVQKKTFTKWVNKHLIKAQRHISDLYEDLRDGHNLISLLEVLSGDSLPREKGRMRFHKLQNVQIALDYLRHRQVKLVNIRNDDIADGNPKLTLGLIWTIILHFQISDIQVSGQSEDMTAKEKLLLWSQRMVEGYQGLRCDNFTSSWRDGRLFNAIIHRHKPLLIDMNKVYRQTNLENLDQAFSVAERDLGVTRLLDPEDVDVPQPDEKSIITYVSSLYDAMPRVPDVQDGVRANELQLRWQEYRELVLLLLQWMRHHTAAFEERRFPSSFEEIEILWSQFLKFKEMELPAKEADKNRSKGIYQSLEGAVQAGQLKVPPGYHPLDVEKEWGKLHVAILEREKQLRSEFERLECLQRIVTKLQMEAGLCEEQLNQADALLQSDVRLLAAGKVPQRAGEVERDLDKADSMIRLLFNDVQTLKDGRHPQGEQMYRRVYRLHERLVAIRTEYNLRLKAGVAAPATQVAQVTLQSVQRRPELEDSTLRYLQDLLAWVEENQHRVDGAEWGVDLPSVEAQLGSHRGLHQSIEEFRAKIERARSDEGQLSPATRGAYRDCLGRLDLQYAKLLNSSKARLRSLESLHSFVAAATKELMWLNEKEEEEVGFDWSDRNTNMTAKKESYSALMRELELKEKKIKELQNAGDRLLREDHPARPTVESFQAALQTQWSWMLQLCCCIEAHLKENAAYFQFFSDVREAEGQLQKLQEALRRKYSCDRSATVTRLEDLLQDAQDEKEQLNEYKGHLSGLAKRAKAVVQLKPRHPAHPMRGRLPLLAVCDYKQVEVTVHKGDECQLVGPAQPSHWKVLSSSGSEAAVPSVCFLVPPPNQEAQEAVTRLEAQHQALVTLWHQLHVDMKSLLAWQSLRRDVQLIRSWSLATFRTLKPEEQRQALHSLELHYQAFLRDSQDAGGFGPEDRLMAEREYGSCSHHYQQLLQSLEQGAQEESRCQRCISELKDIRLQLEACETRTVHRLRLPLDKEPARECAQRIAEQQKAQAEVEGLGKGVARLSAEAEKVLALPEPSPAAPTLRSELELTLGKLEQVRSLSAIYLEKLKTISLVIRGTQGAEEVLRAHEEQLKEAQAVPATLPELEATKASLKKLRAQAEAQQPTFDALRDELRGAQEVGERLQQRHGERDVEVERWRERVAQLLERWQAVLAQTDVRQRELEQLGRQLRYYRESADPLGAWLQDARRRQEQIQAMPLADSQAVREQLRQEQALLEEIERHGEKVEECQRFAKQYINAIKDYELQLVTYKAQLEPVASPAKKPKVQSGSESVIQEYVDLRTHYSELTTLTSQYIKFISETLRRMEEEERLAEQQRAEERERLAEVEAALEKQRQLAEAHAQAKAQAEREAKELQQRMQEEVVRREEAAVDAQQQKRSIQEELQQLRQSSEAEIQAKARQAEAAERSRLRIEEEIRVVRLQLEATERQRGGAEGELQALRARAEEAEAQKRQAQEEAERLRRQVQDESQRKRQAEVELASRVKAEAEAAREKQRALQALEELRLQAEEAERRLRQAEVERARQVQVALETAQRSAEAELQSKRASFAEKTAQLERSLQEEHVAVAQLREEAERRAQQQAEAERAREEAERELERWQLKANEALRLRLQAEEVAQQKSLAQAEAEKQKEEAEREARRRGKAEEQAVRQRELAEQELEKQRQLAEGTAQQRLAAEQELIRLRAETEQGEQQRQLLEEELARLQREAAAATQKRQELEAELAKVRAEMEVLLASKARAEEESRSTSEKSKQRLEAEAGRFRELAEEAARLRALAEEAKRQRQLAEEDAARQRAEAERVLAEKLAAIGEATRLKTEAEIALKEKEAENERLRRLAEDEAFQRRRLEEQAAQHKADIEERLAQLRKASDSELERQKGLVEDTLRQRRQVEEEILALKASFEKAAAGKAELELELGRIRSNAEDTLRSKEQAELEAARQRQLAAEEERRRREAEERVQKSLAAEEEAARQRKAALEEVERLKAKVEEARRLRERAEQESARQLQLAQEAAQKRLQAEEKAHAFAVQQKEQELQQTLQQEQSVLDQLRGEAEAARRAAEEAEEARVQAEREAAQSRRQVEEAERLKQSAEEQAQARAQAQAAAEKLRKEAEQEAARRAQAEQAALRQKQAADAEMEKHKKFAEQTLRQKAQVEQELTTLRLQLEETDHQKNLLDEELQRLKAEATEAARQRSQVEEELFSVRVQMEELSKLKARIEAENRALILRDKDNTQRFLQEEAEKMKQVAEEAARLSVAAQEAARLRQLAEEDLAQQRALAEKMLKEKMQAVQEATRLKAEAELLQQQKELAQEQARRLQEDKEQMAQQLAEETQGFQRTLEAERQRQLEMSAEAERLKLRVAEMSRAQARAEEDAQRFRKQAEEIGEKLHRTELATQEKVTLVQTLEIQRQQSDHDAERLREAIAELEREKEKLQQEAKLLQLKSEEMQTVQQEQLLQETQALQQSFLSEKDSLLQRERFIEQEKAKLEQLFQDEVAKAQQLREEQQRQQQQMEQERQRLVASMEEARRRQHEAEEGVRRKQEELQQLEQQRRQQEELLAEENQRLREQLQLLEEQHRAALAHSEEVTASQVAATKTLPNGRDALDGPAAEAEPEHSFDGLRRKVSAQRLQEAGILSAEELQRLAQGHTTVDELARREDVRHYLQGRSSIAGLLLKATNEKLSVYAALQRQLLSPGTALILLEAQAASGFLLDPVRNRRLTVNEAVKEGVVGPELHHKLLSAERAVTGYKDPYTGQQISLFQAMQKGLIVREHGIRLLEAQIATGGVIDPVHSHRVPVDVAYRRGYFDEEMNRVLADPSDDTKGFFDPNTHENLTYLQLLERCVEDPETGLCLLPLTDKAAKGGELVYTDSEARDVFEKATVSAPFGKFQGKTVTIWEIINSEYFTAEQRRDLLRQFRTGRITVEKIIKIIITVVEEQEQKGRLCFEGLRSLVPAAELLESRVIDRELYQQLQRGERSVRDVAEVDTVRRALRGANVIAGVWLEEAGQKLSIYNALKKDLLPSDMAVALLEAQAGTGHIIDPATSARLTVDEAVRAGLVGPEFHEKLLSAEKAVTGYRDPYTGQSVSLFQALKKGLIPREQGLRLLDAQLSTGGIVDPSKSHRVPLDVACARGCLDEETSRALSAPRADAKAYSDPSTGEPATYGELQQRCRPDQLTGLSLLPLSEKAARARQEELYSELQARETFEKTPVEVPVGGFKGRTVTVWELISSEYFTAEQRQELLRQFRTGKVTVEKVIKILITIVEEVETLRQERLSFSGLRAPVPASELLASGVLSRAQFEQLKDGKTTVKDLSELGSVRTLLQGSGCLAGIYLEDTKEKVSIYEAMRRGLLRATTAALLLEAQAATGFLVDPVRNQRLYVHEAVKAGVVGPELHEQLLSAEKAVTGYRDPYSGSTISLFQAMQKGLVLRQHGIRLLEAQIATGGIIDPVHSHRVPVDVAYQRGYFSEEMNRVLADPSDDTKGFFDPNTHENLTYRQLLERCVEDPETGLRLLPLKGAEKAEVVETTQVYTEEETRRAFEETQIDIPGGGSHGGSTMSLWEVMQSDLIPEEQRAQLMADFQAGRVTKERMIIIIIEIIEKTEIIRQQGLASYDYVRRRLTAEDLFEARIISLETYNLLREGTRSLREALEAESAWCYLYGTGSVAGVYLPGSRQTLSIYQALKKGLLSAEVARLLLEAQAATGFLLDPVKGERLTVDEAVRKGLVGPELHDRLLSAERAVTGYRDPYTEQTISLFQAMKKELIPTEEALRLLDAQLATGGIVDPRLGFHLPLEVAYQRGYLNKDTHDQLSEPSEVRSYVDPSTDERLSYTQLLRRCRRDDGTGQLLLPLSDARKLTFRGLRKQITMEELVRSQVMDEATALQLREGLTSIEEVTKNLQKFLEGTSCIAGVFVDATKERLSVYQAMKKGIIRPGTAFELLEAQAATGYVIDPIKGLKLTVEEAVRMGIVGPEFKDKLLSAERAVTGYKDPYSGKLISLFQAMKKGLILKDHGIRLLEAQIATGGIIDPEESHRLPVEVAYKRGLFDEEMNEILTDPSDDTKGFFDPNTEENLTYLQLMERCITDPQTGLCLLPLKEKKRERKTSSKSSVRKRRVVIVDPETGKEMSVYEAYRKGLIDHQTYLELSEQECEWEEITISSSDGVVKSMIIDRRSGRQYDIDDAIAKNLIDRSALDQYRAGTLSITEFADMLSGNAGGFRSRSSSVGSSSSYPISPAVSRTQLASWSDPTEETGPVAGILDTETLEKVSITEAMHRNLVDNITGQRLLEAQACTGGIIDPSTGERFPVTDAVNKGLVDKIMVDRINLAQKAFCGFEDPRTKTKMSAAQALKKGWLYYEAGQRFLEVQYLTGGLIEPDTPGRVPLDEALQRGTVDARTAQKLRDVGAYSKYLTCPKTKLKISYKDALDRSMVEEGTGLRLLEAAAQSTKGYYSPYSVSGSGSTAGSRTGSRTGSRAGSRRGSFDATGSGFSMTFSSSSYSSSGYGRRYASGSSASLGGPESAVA
Chain of UniProt P48047 (P48047 whole entry): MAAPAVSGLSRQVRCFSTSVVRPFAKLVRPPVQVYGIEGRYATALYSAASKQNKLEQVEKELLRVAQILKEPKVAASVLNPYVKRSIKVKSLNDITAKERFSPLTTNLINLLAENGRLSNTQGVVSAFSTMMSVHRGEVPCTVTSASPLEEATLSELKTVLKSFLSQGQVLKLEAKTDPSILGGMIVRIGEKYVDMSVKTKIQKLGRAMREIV
Chain of UniProt Q9BZM4 (Q9BZM4 whole entry): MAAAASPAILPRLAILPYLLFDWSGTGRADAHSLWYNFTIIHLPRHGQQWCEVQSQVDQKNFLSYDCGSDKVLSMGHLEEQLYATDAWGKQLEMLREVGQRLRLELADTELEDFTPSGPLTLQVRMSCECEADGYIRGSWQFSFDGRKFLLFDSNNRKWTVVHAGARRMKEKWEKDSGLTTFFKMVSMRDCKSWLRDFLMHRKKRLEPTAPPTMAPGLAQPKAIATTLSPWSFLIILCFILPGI

Lysine labeling ratio R10:1, active:
C1QBP (lysine site: K91) (UniProt Q07021) 0.97, ITGA6 (lysine site: K127) (UniProt P23229) 1.74, MYH9 (lysine site: K202) (UniProt P35579) 1.58, CCT2 (lysine site: K284) (UniProt P78371) 1.69, CCT2 (lysine site: K250) (UniProt P78371) 1.5, UniProt P61978 (lysine site: K219) 0.79, LAMC1 (lysine site: K1354) (UniProt P11047) 1.67, UniProt P60660 (lysine site: K26) 1.69, FH (lysine site: K80) (UniProt P07954) 1.86, UniProt Q15149 (lysine site: K2037) 1.95, NUCB1 (lysine site: K177) (UniProt Q02818) 1.71

Lysine labeling ratio R10:1, inactive:
UniProt P48047 (lysine site: K84) 4.75, PTK7 (lysine site: K636) (UniProt Q13308) 11, MELTF (lysine site: K544) (UniProt P08582) 2.25, UniProt Q15149 (lysine site: K2099) 4.12, SLC44A1 (lysine site: K75) (UniProt Q8WWI5) 2.45, CDH2 (lysine site: K223) (UniProt P19022) 2.63, DDX3X (lysine site: K118) (UniProt O00571) 4.1, TLN1 (lysine site: K1190) (UniProt Q9Y490) 14.3, CD109 (lysine site: K127) (UniProt Q6YHK3) 12, UniProt P55072 (lysine site: K236) 2.76, AXL (lysine site: K211) (UniProt P30530) 2.55, ALDOC (lysine site: K111) (UniProt P09972) 6.08, TMEM30A (lysine site: K155) (UniProt Q9NV96) 2.09, GDI2 (lysine site: K435) (UniProt P50395) 4.66, SPTBN1 (lysine site: K1249) (UniProt Q01082) 4.92, UniProt Q9BZM4 (lysine site: K148) 2.1, SPTBN1 (lysine site: K1421) (UniProt Q01082) 3.37, UniProt P46781 (lysine site: K66) 2.63, HEG1 (lysine site: K1075) (UniProt Q9ULI3) 3.38, ALDOA (lysine site: K13) (UniProt P04075) 8.82, GSN (lysine site: K239) (UniProt P06396) 4.08, UniProt Q00341 (lysine site: K494) 2.15, S100A4 (lysine site: K57) (UniProt P26447) 3.85, TFRC (lysine site: K439) (UniProt P02786) 2.93, FAT4 (lysine site: K2221) (UniProt Q6V0I7) 4.75, UniProt Q15149 (lysine site: K2903) 2.51, PTPRF (lysine site: K1016) (UniProt P10586) 3.97, UniProt Q9Y5I4 (lysine site: K686) 5.99, FLNA (lysine site: K338) (UniProt P21333) 3.9
